Compound activity as filed in PubChem BioAssay.
This is a sample that favours compounds with a hit; in the whole collection about 3.5% have one here.
PG9 Ab binder = PG9 antibody binding by small molecule. TR-FRET gp120-PG9 antibody binding. inhibition, % at 6.7 µM. 360,000 tested, 0.43% active. AID 624416; in the data active = inhibition above about 8.5%
DNMT1 inh = DNMT1 (human) enzyme inhibition; DNMT1 molecular beacon, Hinp1I cleavage, fluorescence; 360,000 tested, 0.83% active; inhibition (reported as % activation of signal), % at 10 µM; P26358; in the data active = inhibition above about 50%
rCAG RNA binder = r(CAG) repeat RNA binding; TO-PRO-1 dye displacement fluorescence; inhibition, % at 3 µM; 370,000 tested, 1.3% active; AID 651821;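 active = inhibition above the plate cutoff, the mean of all test compounds on that plate plus 3 SD, cut at about 35% in these data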;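 also: 0% = DMSO alone and 100% = 100 µM mitoxantrone as full dye displacement; higher means more dye released from RNA so lower well fluorescence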
UHRF1 binding = UHRF1 methyl-DNA binding inhibition; inhibition, % at 4.4 µM; 370,000 tested, 0.75% active; UHRF1 binding to methylated oligo, TR-FRET; Q96T88; in the data active = inhibition above about 21%;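 also: UHRF1 SRA domain binding a hemimethylated CpG hairpin DNA probe; 0% = median of test compound wells and 100% = reference inhibitor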
MBD2 DNA inh = MBD2-methylated oligo binding inhibition. TR-FRET, MBD2 binding to methylated oligonucleotide. inhibition, % at 4.4 µM. 370,000 tested, 0.31% active. AID 686964; in the data active = inhibition above about 13%
LEDGF integ inh = blocks HIV-1 LEDGF/p75-dependent DNA integration; TR-FRET IN-LEDGF/p75 DNA integration, Eu/Cy5; 370,000 tested, 0.64% active; inhibition, % at 3.7 µM;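 active = inhibition above the screen-wide mean plus 3 SD, cut at about 13% in these data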;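 also: signal is the Cy5 over europium emission ratio at 671 and 618 nm; 0% = plate median of compound wells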
DNMT1 interf DR = counter-screen for DNMT1 inhibitors: spectral interference, dose response; shares compounds with DNMT1 inh; molecular beacon fluorescence; IC50, µM; 200 tested, under 10 active; call rule not given here
DNMT1 inh conf = DNMT1 inhibition confirmation, single concentration | DNMT1 molecular beacon HinP1I cleavage, fluorescence | inhibition, % at 10 µM | shares compounds with DNMT1 inh | 2,300 tested, 8% active;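 active = average inhibition of at least 30% in the single-concentration confirmation test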
DNMT1 interf = shows spectral interference in the DNMT1 beacon assay; shares compounds with DNMT1 inh; DNMT1 molecular beacon spectral interference counterscreen, fluorescence 485/520; activation (fluorescence interference), % at 10 µM; 2,300 tested, 1% active; AID 602387;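 active = activation of at least 30% at 10 µM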;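 also: DNMT1 catalytic domain with a HinP1I cleavage step and a FAM/dabcyl DNA beacon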
* hit, by the source's call; x = no result shown.

SMILES	PG9 Ab binder	DNMT1 inh	rCAG RNA binder	UHRF1 binding	MBD2 DNA inh	LEDGF integ inh	DNMT1 inh conf	DNMT1 interf	others
COc1ccc(OC)c(CN2C(=O)CSCCC2(C)c2nnnn2C2CCCC2)c1 (stereo not given)	x	x	1	-3	-7	2	x	x
CCN(C(=O)COC(=O)/C=C/c1ccco1)C1CCCCC1	1	75*	2	18	7	6	6	3
NNC(=O)c1cc(-c2cccs2)nc2ccccc12	-1	-6	14	-3	-4	0	x	x
O=C(N/N=C/c1cccn1-c1cccc(C(=O)O)c1)Nc1ccccc1	-1	85*	22	9	-7	13	2	14
Nc1nnnn1/N=C/c1cc(Cl)cc(Cl)c1OCc1ccc(Cl)cc1Cl	-1	59*	1	-2	3	1	2	2
Cc1cc2oc3ccc(NCCCn4ccnc4)cc3c(=O)c2cc1C	-2	56*	2	2	-5	0	1	1
Cc1nn(Cc2ccccc2)c(C)c1NC(=O)CSc1nc(C2CC2)nc2c1cnn2-c1ccccc1	2	58*	4	5	0	-3	5	-5
O=C(/C=C/c1ccco1)OCC(=O)N1CCCCC1	2	50*	4	3	1	3	-1	0
CCC(=O)Nc1cc(C(=O)O)ccc1S(=O)(=O)c1ccc(C)cc1	-1	63*	9	13	2	3	-1	1
COc1ccc2cc3cc(C(=O)Nc4ccc5c(c4)OCO5)oc3nc2c1	1	60*	4	5	10	-2	1	0
COc1ccc(C(=O)N2CCC(CCC(=O)Nc3cccc(C)c3)CC2)cc1	-1	-1	-8	1	-1	0	x	x
COc1ccc(NC(=O)N(C)C[C@H]2Oc3ccc(NC(=O)NC4CCCCC4)cc3C(=O)N([C@H](C)CO)C[C@@H]2C)cc1	1	1	-2	-5	-5	0	x	x
O=C1NN(c2ccccc2)C(=O)/C1=C\c1cccn1-c1ccc(Cl)c([N+](=O)[O-])c1	-1	40	26	-2	-3	1	x	x
C/C=C/C(=O)N1CC2(CC(c3cccc(NC(=O)CC)c3)=NO2)C[C@H]1C(N)=O (stereo not given in full)	2	2	-2	-1	-3	-5	x	x
O=C(N/N=C/c1ccccc1)c1ccc(CN2C(=O)c3cccc4cccc2c34)cc1	-2	53*	12	-5	-4	-1	0	2
CC(C)CCn1nnnc1C(c1ccccc1)N1CCN(C)CC1 (stereo not given)	-1	1	-7	-1	0	2	x	x
Cn1nnc(NCc2cc(Br)ccc2OCc2ccccc2F)n1	-3	77*	0	2	1	3	0	5
Cc1cc(=O)oc2c(C)cc(C(C)(C)C)cc12	0	6	0	-2	-1	0	x	x
Cc1ccc(NC(=O)c2cc(=O)[nH]c3ccc(S(=O)(=O)N4CCOCC4)cc23)cc1	-2	-4	5	-1	-4	-1	x	x
COC(=O)[C@]1(Cc2ccccc2)N[C@H](c2ccc(SC3CCCCC3)c(OC)c2)[C@@H]2C(=O)N(C)C(=O)[C@@H]21	0	-8	7	-2	-2	-1	x	x
Nc1nonc1C(=O)N/N=C/c1ccc(-c2ccc(Cl)c(C(=O)O)c2)o1	-4	19	4	6	1	6	x	x
CCN(CCNC(=O)c1ccc(C#N)cc1)c1cccc(C)c1	x	0	x	x	x	x	x	x
O=C1c2oc3ccc(Cl)cc3c(=O)c2C(c2cccc(Br)c2)N1CCO (stereo not given)	0	61*	-2	2	0	6	1	3
COC(=O)[C@]12C[C@H](CC(=O)N3CCC(c4ccccc4)CC3)C(=O)N(Cc3cccc4ccccc34)C1=C[C@H](C(C)C)O[C@@H]2C1CC1	x	x	7	1	4	-1	x	x
COc1cc2c(=O)[nH]c3cc([N+](=O)[O-])ccc3c2cc1[N+](=O)[O-]	1	76*	9	3	2	1	-3	-5
